Screening data deposited in PubChem by National Center for Advancing Translational Sciences (NCATS).
SW480 rereplic: DNA re-replication induction in SW480 cells. SW480 DNA re-replication, Hoechst DNA content imaging, 48 h. Potency, µM (series often up to 46.1 µM), actives largely listed as activators. hit rate 1.8% among 340,000. AID 624297; further: nearly all actives have a fitted effect of over 55% in size
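Image-based DNA-content assay: after two days of treatment, nuclei were labelled with the DNA dye Hoechst and imaged, and hits were compounds raising the count of nuclei showing high fluorescence intensity.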
KB-3-1 cytotox: KB-3-1 parental cell cytotoxicity; KB-3-1 viability, CellTiter-Glo ATP luminescence, 72 h; hit rate 1.4% among 400,000; Potency, µM (top dose mostly 46.1 µM), usual class: cytotoxic; further: nearly all actives have a fitted effect of over 60% in size
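Parental KB-3-1 viability, qHTS format: 72 h compound exposure, 37 °C; CellTiter-Glo; media-only wells and DMSO plates as controls; concentration-effect fits on corrected data.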
IL-1B inflam inh: inflammasome signaling inhibition, IL-1 beta readout; AID 743279; hit rate 4.7% among 360,000; THP-1 LPS/ATP IL-1B secretion, AlphaLISA, 16 h; active compounds read low; activity change, % at 57.5 µM; in the data active means activity change below about -50%; inconclusive means mostly about -30% to -49%
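Secreted IL-1B measured by AlphaLISA bead assay after 16 h compound exposure of THP-1 cells; compounds (final up to 57.5 uM) added 1 h before LPS (250 ng/mL) and ATP (1.25 mM) stimulation; lower signal means less secretion.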
KB-V1 cytotox: KB-V1 MDR subline cytotoxicity. AID 1347076. Potency, µM (highest dose often 46.1 µM), hits mostly cytotoxic. hit rate 3.4% among 400,000. KB-V1 MDR cells viability, CellTiter-Glo, 72 h; further: nearly all actives have a fitted effect of over 60% in size
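Following 72 h at 37 degrees C with compound, KB-V1 cell viability was read by CellTiter-Glo luminescence, medium being phenol-red-free DMEM plus 10% FBS; concentration-response parameters came from normalized, curve-fitted qHTS data.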
MCF10A rereplic: DNA re-replication induction in MCF 10a cells. MCF 10A DNA re-replication, Hoechst nuclear intensity, 48 h. Potency, µM (doses to about 46.1 µM), actives largely listed as activators. hit rate 2.9% among 350,000. AID 624296; further: nearly all actives have a fitted effect of over 50% in size
Large screens that a line does not name were inactive; ! = a repeat was not active. An excerpt weighted towards active compounds, which were near 9.9% of everything screened. Unless noted, the call rests on the fitted dose curve; in most records, active means well fitted curve in the direction sought with a large enough effect; inconclusive means small, poorly fitted or top-dose-only effect, or another doubt; inactive means no such curve, though single readings can be large; an effect the other way counts as inactive or inconclusive.

COc1cc(C(=O)N(CCc2ccccc2)C2=CC3CCC(C2)N3C)cc(OC)c1OC (stereo unspecified)	none
Cc1ccc2c(=O)cc(C(=O)Nc3sc4c(c3C(=O)NCC3CCCO3)CCCC4)oc2c1C (stereo unspecified)	none (no result: SW480 rereplic, IL-1B inflam inh, MCF10A rereplic)
O=C(O)Cc1ccc(NC(=O)c2ccc(NC(=O)c3ccco3)cc2)cc1	none
COc1ccc2cc(C(=O)N(C)CC(=O)Nc3ccccc3Br)ccc2c1	KB-V1 cytotox inconclusive
O=C(c1ccc(CS(=O)c2ccccc2Cl)o1)N1CCN(c2ccccn2)CC1 (stereo unspecified)	KB-3-1 cytotox 7.3µM, KB-V1 cytotox inconclusive
COc1cc(SC)ccc1C(=O)Nc1ccc(C)cc1	KB-3-1 cytotox inconclusive, IL-1B inflam inh -56.7, KB-V1 cytotox inconclusive
COc1ccc(CCNC(=O)c2cccnc2)cc1	SW480 rereplic inconclusive, MCF10A rereplic 16µM
O=C(Cn1nnc(-c2ccccc2)n1)Nc1cccc(S(=O)(=O)N2CCCC2)c1	none
CCCOc1ccc(CN(C(=O)c2nc(SC(C)C)ncc2Cl)C2CCS(=O)(=O)C2)cc1 (stereo unspecified)	none (no result: SW480 rereplic, IL-1B inflam inh, MCF10A rereplic)
Cc1oc2ncn(CC(C)C)c(=O)c2c1C(=O)N1CCN(c2cccc(C(F)(F)F)c2)CC1	none (no result: SW480 rereplic, IL-1B inflam inh, MCF10A rereplic)
Cc1ccc2nc(NC(=O)c3cc(-c4ccco4)nc4ccccc34)sc2c1	KB-3-1 cytotox inconclusive, KB-V1 cytotox inconclusive, MCF10A rereplic 16.4µM
Cc1cc(NC(=O)c2cccs2)n(-c2nc3ccccc3[nH]2)n1	SW480 rereplic 4.6µM, KB-3-1 cytotox inconclusive, KB-V1 cytotox inconclusive, MCF10A rereplic inconclusive
COc1ccccc1C(=O)Nc1ccc(C(=O)/C=C/c2cccs2)cc1	SW480 rereplic inconclusive, IL-1B inflam inh inconclusive, KB-V1 cytotox 23.1µM, MCF10A rereplic inconclusive
COc1ccc(C)cc1NC(=O)c1cc2c(s1)CCC2	KB-V1 cytotox inconclusive
Cc1cccc(/N=C/c2nc(-c3ccccc3Br)oc2O)n1	SW480 rereplic 4.11µM
O=C(C1CCCCC1)N1CCCC(c2nc(-c3ccc(F)cc3)no2)C1 (stereo unspecified)	KB-V1 cytotox 20.6µM
CC(C)CCN(C(=S)Nc1cccc(F)c1)C1CCN(C(C)C)CC1	KB-3-1 cytotox inconclusive, IL-1B inflam inh -92, KB-V1 cytotox inconclusive
Cc1ccc(NC(=O)c2cc(S(=O)(=O)NCCC3=CCCCC3)ccc2F)cc1F	SW480 rereplic inconclusive, KB-3-1 cytotox 10µM!, IL-1B inflam inh -77, KB-V1 cytotox 10µM!, MCF10A rereplic inconclusive
FC(F)Oc1ccc(NC(=S)NC23CC4CC(CC(C4)C2)C3)cc1	KB-3-1 cytotox 23µM, IL-1B inflam inh inconclusive, KB-V1 cytotox 16µM
Cc1[nH]nc(N=CC2=C(O)CC(C)(C)CC2=O)c1-c1ccccc1	KB-3-1 cytotox inconclusive, KB-V1 cytotox 23.1µM!
Cc1ccc(Nc2nc3ccccc3s2)c(C)c1	IL-1B inflam inh -62, MCF10A rereplic inconclusive
Nc1c(S(=O)(=O)c2cccs2)c2nc3ccccc3nc2n1Cc1ccccc1	none
COc1cccc(OC)c1C(=O)Nc1cc(C)nn1-c1nc2ccccc2[nH]1	SW480 rereplic inconclusive, KB-3-1 cytotox 15µM, KB-V1 cytotox 3.3µM, MCF10A rereplic inconclusive
CS(=O)(=O)N1CCN(c2ccc(NC(=O)c3cc4ccccc4o3)cc2)CC1	SW480 rereplic inconclusive
O=C(Nc1ccc(OC(F)(F)F)cc1)Nc1cccnc1	none
Cc1cc(C)c2oc(-c3cccc(NC(=O)COc4ccc(Cl)cc4C)c3C)nc2c1	KB-3-1 cytotox inconclusive (no result: SW480 rereplic, IL-1B inflam inh, MCF10A rereplic)
CN(CC(=O)Nc1ccc(F)cc1)C(=O)CCc1nc2sc3c(c2c(=O)[nH]1)CCCC3	SW480 rereplic inconclusive
Cc1ccc(NC(=O)CN2C(=O)c3ccccc3Sc3ccc(C(=O)N4CCCC4)cc32)cc1	none (no result: SW480 rereplic, IL-1B inflam inh, MCF10A rereplic)
CCN(CC)CCNC(=O)c1ccc(NC(=O)c2cccc(S(=O)(=O)N(C)C3CCCCC3)c2)cc1	none
Cc1ccc(NC(=O)CSc2nnc(C)n2-c2ccccc2)cc1	none
CCOC(=O)/C(C#N)=C/c1ccc(OCC(=O)Nc2ccc(C)c(C)c2)c(OC)c1	none
C#CCOCCOCCOCCNc1nc(N2CCN(C(=O)CCCCCCCCCCNC(=O)[C@@H](CCSC)n3cc(CCO)nn3)CC2)nc(N2CCN(C(=O)CCCCCCCCCCNC(=O)[C@H]([C@@H](C)CC)n3cc(CCCCCN)nn3)CC2)n1	KB-3-1 cytotox inconclusive, IL-1B inflam inh -72, KB-V1 cytotox inconclusive, MCF10A rereplic inconclusive
CC(C)(C)NC(=O)C(c1ccco1)N(C(=O)Cn1nnc(-c2ccc(F)cc2)n1)c1ccccc1 (stereo unspecified)	KB-3-1 cytotox inconclusive, KB-V1 cytotox 3.66µM
C=CC[C@H](CC(=O)N(CCO)Cc1ccccc1)C(=O)N[C@H](COC(=O)[C@@H](CC=C)Cc1ccc(F)cc1)Cc1ccccc1	KB-3-1 cytotox inconclusive, IL-1B inflam inh -56, KB-V1 cytotox inconclusive
